This passage reports growth inhibition results from PubChem BioAssay (NCI).

Structures are written as SMILES. This is part of a sample that, as a whole, favours compounds with a hit. Of some 79,000 tested, about 15% had one in any assay. The source made the active and inactive calls. Cut-off read from the data, not from the text of the source: active = growth inhibition above about 70%; inactive = the rest.

The first test is described as follows: NCI Yeast Anticancer Drug Screen. Data for the bub3 strain (AID 167). Particulars: S. cerevisiae bub3 mutant strain, at 50.0 µM, stronger effect = higher value. The method in brief: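 Mutant yeast screening strain plus compound; vehicle-treated cultures serve as the 0% inhibition reference.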
Take `COc1ccc2c3c1OC1C(O)C=CC4C(C2)N(N=O)CCC341` (centres undefined): the growth inhibition is 5.25% (inactive).

In the case of `CC(C)C1C=Cc2ccccc21` (centres undefined), the growth inhibition was -3.55% (inactive).

Turning to `CCOC(=O)C(C#N)c1ccccc1` (centres undefined), the growth inhibition is -9.55% (inactive).

Turning to `C1CN2CCOC2O1`, the growth inhibition was 7.45% (inactive).

For the compound `CCC(=O)OC1(c2ccccc2)CCN(CCC(O)c2ccccc2)CC1C` (centres undefined), the growth inhibition was 1.1% (inactive).

`S=P(Oc1cc(Cl)c(Cl)cc1Cl)(N1CCOCC1)N1CCOCC1`: the growth inhibition was 12.3% (inactive).

For `CC1CCC2C(C)C3C(CC4C5CCC6CC(O)CCC6(C)C5CCC43C)N2C1` (centres undefined), the growth inhibition was -18.4% (inactive).

Consider `CCCCCCCCCCC(=O)O`, for which the growth inhibition is -15.4% (inactive).

On to `Oc1ccccc1C=NCCN=Cc1ccccc1O`, for which the growth inhibition was -9.2% (inactive).

Take `C=C1[C@@H](C)[C@H]2[C@H](Cc3ccccc3)NC(=O)[C@]23OC(=O)/C=C/[C@H](O)CCC[C@@H](C)C/C=C/[C@H]3[C@@H]1O`: the growth inhibition is 58.8% (inactive).

With `O=C/C=C/c1ccco1`, the growth inhibition is -8.45% (inactive).

With `CC(C)c1cc(C(C)C)c(S(=O)(=O)N=[N+]=[N-])c(C(C)C)c1`, the growth inhibition is -16.9% (inactive).

For `N#CC(C#N)=Cc1ccccc1O`, the growth inhibition is -19.8% (inactive).

`CC(C)c1cc2c(cc1O)C1(C)CCCC(C)(C)C1=CC2=O` (centres undefined): the growth inhibition was -5.8% (inactive).

A short description of a further test: NCI Yeast Anticancer Drug Screen. Data for the mlh1 rad18 strain (AID 175). Particulars: S. cerevisiae mlh1 rad18 strain growth inhibition; at 50.0 µM; stronger effect = higher value. The method in brief:
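In this whole-cell yeast screen, a strain with altered DNA damage repair is challenged with compound, and its growth is measured against matched vehicle-treated controls.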
For the compound `COc1cc(/C=N/NC(=O)CN(C)C)cc(OC)c1N(CCCl)CCCl`, the growth inhibition was 5.2% (inactive).

For `CCOP(=O)(O)C1CCCC(C)[N-]1.CCOP(=O)(O)C1CCCC(C)[N-]1.[Cu+2]` (centres undefined), the growth inhibition was 26.6% (inactive).

Consider `NC(Cc1ccc(Cl)cc1)c1nn[nH]n1` (centres undefined), for which the growth inhibition was -7.7% (inactive).

On to `Cc1cc(C)[c]([Hg][Cl])c(C)c1`, for which the growth inhibition is 97.8% (active).

Turning to `[CH3][Sb]([CH3])([CH3])([I])[I]`, the growth inhibition is 1.25% (inactive).

As for `C=C1CC2C3CC=C4CC(OC(C)=O)CCC4(C)C3CCC2(C)C1=O` (centres undefined), the growth inhibition is 15.7% (inactive).

As for `CCCC(C)SP(=S)(SC(C)CCC)SC(C)CCC` (centres undefined), the growth inhibition is 19.6% (inactive).

As for `CCCC[S][Sn]([CH2]CCC)([CH2]CCC)[S]CCCC`, the growth inhibition was 95.5% (active).

On to `COP1(=S)OCC2CCC[C@@H]2O1` (some centres undefined), for which the growth inhibition is -32.1% (inactive).

`CCOC(C(=O)O)(c1ccccc1)c1ccccc1`: the growth inhibition is 22.8% (inactive).

Consider `NC(CP(=O)(O)O)C(=O)O` (centres undefined), for which the growth inhibition is -37.6% (inactive).

Turning to `CCC12C=CCN3CCC4(C(=C(C(=O)OC)C1)Nc1ccccc14)[C@H]32` (some centres undefined), the growth inhibition is 0.8% (inactive).

In the case of `N#CCN(CC#N)[N+](=O)[O-]`, the growth inhibition is 0.4% (inactive).

Take `O=CNC(CSC(c1ccccc1)c1ccccc1)C(=O)O` (centres undefined): the growth inhibition is 4.4% (inactive).

For the compound `O=C(COc1ccccc1Cl)Nc1ccc[n+](Cc2ccc(S(=O)(=O)F)cc2)c1`, the growth inhibition is -0.7% (inactive).

Take `O=C1CCCN1CC#CCN1C[C@@H]2C3CCC(C3)[C@@H]2C1`: the growth inhibition is 27.6% (inactive).

As to `CC(=O)OC1CC2(O)C3CCC4CC(O)CCC4(C)C3CCC2(C)C1C1=CC(=O)OC1` (centres undefined), the growth inhibition was -1.75% (inactive).

Turning to `ClCCN(CCCl)c1ccc(/C=N/N=C2c3ccccc3-c3ccccc32)cc1`, the growth inhibition is -4.5% (inactive).

With `O[C@H](c1ccccc1)[C@@H](c1ccccc1)N1CCCCC1`, the growth inhibition is -11.6% (inactive).

On to `C/C=C\CC1(C/C=C/C)C(=O)NC(=O)NC1=O`, for which the growth inhibition was 1.25% (inactive).

On to `Nc1ccc(Sc2ccc(N)cc2)cc1`, for which the growth inhibition is 23.1% (inactive).

For `COc1ccc2c(c1OC(C)=O)-c1cc(OC(C)=O)cc3c1C(C2)N(C(=O)CN(CCCl)CCCl)CC3` (centres undefined), the growth inhibition is -6.6% (inactive).

Turning to `CCCCOP(=O)(Nc1ccc(Cl)cc1)OCCCC`, the growth inhibition is 99.5% (active).

In the case of `CC1C(C)(C)P(=O)(Oc2cccc3cccnc23)C1(C)C` (centres undefined), the growth inhibition was 57.2% (inactive).

Turning to `O=[N+]([O-])c1c(Cl)cc(Cl)c([N+](=O)[O-])c1Cl`, the growth inhibition is 32.1% (inactive).

For `COc1ccc2c3c1OC1C(O)C=CC4C(C2)N(N=O)CCC341` (centres undefined), the growth inhibition is 21.7% (inactive).

As for `CC(C)C1C=Cc2ccccc21` (centres undefined), the growth inhibition is 28.8% (inactive).

Take `CCOC(=O)C(C#N)c1ccccc1` (centres undefined): the growth inhibition is 43.4% (inactive).

Take `C1CN2CCOC2O1`: the growth inhibition is -7.1% (inactive).

Regarding `CCC(=O)OC1(c2ccccc2)CCN(CCC(O)c2ccccc2)CC1C` (centres undefined), the growth inhibition is 6.2% (inactive).

`S=P(Oc1cc(Cl)c(Cl)cc1Cl)(N1CCOCC1)N1CCOCC1`: the growth inhibition was 19.9% (inactive).

For `CC1CCC2C(C)C3C(CC4C5CCC6CC(O)CCC6(C)C5CCC43C)N2C1` (centres undefined), the growth inhibition was 15.7% (inactive).

For the compound `CCCCCCCCCCC(=O)O`, the growth inhibition was 15.2% (inactive).

For the compound `Oc1ccccc1C=NCCN=Cc1ccccc1O`, the growth inhibition is 31.8% (inactive).

`C=C1[C@@H](C)[C@H]2[C@H](Cc3ccccc3)NC(=O)[C@]23OC(=O)/C=C/[C@H](O)CCC[C@@H](C)C/C=C/[C@H]3[C@@H]1O`: the growth inhibition was 58.5% (inactive).
